These results are taken from paper PMC8384837, “Expanding the binding specificity for RNA recognition by a PUF domain”.

Residue numbers refer to the chain shown, from its start.

Common to all, as to assay: yeast three-hybrid, YBZ-1, SC-Leu-His + 0.5 mM 3-AT, 4 days
Holding throughout (details): tags: N-Gal4 AD-HA kept; label: inside an RPR1-promoter hybrid RNA with tandem MS2 sites; ssRNA

Assay [1] addresses PUM1 PUF domain R3-EFE (Homo sapiens, UniProt Q14671 828-1176, C935E;R936F;Q939E). In outline: (§1)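 The interaction score is the log change in how often each variant appears, from input to selection. Frequencies came from PCR-amplified, Illumina-sequenced repeat regions of Pumilio-1 PUF domain libraries grown in strain YBZ-1 (LexA–MS2 coat fusion, HIS3 reporter) alongside matching RNA elements. Input plates were SC-Leu and selection plates were SC-Leu-His + 0.5 mM 3-AT, each for four days, and the log2 calculation used a pseudocount of 1 where a variant was absent.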

The target of assay [2] is PUM1 PUF domain R4-SNC (Homo sapiens, UniProt Q14671 828-1176, N971S;H972N;Q975C). The procedure, abridged:
as §1

The target in assay [3] is PUM1 PUF domain R5-AVR (Homo sapiens, UniProt Q14671 828-1176, C1007A;R1008V;Q1011R). In outline:
as §1

Assay [4] concerns the target PUM1 PUF domain R5-SRQ (Homo sapiens, UniProt Q14671 828-1176, C1007S). The procedure, abridged: as §1
In assay [5] the target is PUM1 PUF domain R2-KKG (Homo sapiens, UniProt Q14671 828-1176, N899K;Y900K;Q903G). In outline:
as §1

For assay [6], the target named is PUM1 PUF domain R5-KHC (Homo sapiens, UniProt Q14671 828-1176, C1007K;R1008H;Q1011C). In outline: as §1
Assay [7] deals with PUM1 PUF domain R3-RTL (Homo sapiens, UniProt Q14671 828-1176, C935R;R936T;Q939L). The procedure, abridged: as §1
The target in assay [8] is PUM1 PUF domain R8-VWK (Homo sapiens, UniProt Q14671 828-1176, N1122V;Y1123W;Q1126K). The procedure, abridged: as §1
Assay [9] has as its target T1, PUM1 PUF domain R6-SYS (Homo sapiens, UniProt Q14671 828-1176, N1043S;Q1047S).
T1 sequence: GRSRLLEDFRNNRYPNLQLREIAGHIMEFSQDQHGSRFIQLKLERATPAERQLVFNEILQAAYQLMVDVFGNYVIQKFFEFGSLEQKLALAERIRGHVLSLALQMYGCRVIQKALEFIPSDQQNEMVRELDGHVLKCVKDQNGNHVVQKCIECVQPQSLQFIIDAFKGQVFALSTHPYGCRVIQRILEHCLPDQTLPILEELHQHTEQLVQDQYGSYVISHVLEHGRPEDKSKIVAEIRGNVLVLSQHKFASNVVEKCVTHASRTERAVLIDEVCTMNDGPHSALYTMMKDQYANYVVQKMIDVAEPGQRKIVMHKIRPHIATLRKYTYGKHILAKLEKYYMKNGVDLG
In outline:
as §1

Assay [10] has as its target T2, PUM1 PUF domain R6-AFG (Homo sapiens, UniProt Q14671 828-1176, N1043A;Y1044F;Q1047G).
T2 sequence: T1 sequence with S216A, Y217F, S220G
In outline:
as §1

For the sequence “GGCUAGAACUAGUGGAUCCCCCGGCGCCCGGCGGCUCGAGCCCGGGUAAGUGUAAGUAGUCUGCAUGCCGCCGGGCGCCAUGCCUGCAGGUCGACUCUAGAAAACAUG”, the binding signal in assay [1] was 5.2 log2 enrichment (interaction score).
Regarding “GGCUAGAACUAGUGGAUCCCCCGGCGCCCGGCGGCUCGAGCCCGGGUAAGUGUACAUAGUCUGCAUGCCGCCGGGCGCCAUGCCUGCAGGUCGACUCUAGAAAACAUG”, the binding signal in assay [2] was 2.48 log2 enrichment (interaction score).
For “GGCUAGAACUAGUGGAUCCCCCGGCGCCCGGCGGCUCGAGCCCGGGUAAGUGUAUAUAGUCUGCAUGCCGCCGGGCGCCAUGCCUGCAGGUCGACUCUAGAAAACAUG”, the binding signal in assay [2] was 3.92 log2 enrichment (interaction score).
For the sequence “GGCUAGAACUAGUGGAUCCCCCGGCGCCCGGCGGCUCGAGCCCGGGUAAGUGUGAAUAGUCUGCAUGCCGCCGGGCGCCAUGCCUGCAGGUCGACUCUAGAAAACAUG”, the results for the binding signal in [3] and in assay [4] were 0.2 log2 enrichment (interaction score) and 3.6 log2 enrichment (interaction score), respectively.
Regarding “GGCUAGAACUAGUGGAUCCCCCGGCGCCCGGCGGCUCGAGCCCGGGUAAGUGUAAAGAGUCUGCAUGCCGCCGGGCGCCAUGCCUGCAGGUCGACUCUAGAAAACAUG”, in assay [5], the binding signal is 7.11 log2 enrichment (interaction score).
As for “GGCUAGAACUAGUGGAUCCCCCGGCGCCCGGCGGCUCGAGCCCGGGUAAGUGUUAAUAGUCUGCAUGCCGCCGGGCGCCAUGCCUGCAGGUCGACUCUAGAAAACAUG”, in assay [6], the binding signal was 6.52 log2 enrichment (interaction score).
For the sequence “GGCUAGAACUAGUGGAUCCCCCGGCGCCCGGCGGCUCGAGCCCGGGUAAGUGUCAAUAGUCUGCAUGCCGCCGGGCGCCAUGCCUGCAGGUCGACUCUAGAAAACAUG”, the binding signal in assay [3] is 4.64 log2 enrichment (interaction score).
As for “GGCUAGAACUAGUGGAUCCCCCGGCGCCCGGCGGCUCGAGCCCGGGUAAGUGUAAUUAGUCUGCAUGCCGCCGGGCGCCAUGCCUGCAGGUCGACUCUAGAAAACAUG”, the binding signal in [1] is 3.56 log2 enrichment (interaction score); in [7], 2.61 log2 enrichment (interaction score).
On to “GGCUAGAACUAGUGGAUCCCCCGGCGCCCGGCGGCUCGAGCCCGGGUAAGUGUAAAUAGUCUGCAUGCCGCCGGGCGCCAUGCCUGCAGGUCGACUCUAGAAAACAUG”, for which the binding signal in assay [3] was 1.73 log2 enrichment (interaction score); in [6], 3.4 log2 enrichment (interaction score); in assay [2], 2.78 log2 enrichment (interaction score); in assay [8], 4.11 log2 enrichment (interaction score); in [9], 3 log2 enrichment (interaction score); in assay [10], 3.11 log2 enrichment (interaction score).
